# This is a sample that favours compounds with a hit; in the whole collection about 18% have one here.
# DT40 TDP1 CPT = DT40-hTDP1 cell growth loss with CPT; hit rate 12% among 420,000; chicken DT40 Tdp1-/-;hTDP1 cells + 20 nM CPT, ATP luminescence, 48 h; Potency, µM (doses to about 46.2 µM), most hits filed as inhibitors; also: nearly all actives have a fitted effect of over 55% in size
#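 Chicken DT40 Tdp1-/- cells stably complemented with human TDP1 were seeded at 400 cells/well in medium containing 20 nM camptothecin, exposed to pin-transferred compounds, and grown at 37 °C for at least 48 hr. Viability was read as ATP luminescence.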
# IL-1B inflam inh = inhibitors of inflammasome signaling (IL-1 beta secretion); THP-1 LPS/ATP IL-1B secretion, AlphaLISA, 16 h; hits give low values; hit rate 4.7% among 360,000; activity change, % at 57.5 µM; in the data active = activity change below about -50%; inconclusive = mostly about -30% to -49%
#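 Secreted IL-1B measured by AlphaLISA bead assay after 16 h compound exposure of THP-1 cells; compounds (final up to 57.5 uM) added 1 h before LPS (250 ng/mL) and ATP (1.25 mM) stimulation; lower signal means less secretion.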
# LDHA block = LDHA (human) enzyme inhibition | P00338 | purified LDHA, NADH/diaphorase-resazurin fluorescence; hits give low values | activity change, % (values are at about 110 or 230 µM) | hit rate 0.15% among 480,000 | AID 1347041; in the data active = activity change below about -30%; inconclusive = mostly about -25% to -30%
#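 Remaining NADH was detected by diaphorase (0.133 mg/mL) converting 37 µM resazurin to fluorescent resorufin, read at 0 and 20 minutes. The preceding 5-minute room-temperature reaction used 2 nM LDHA, 0.2 mM sodium pyruvate and 0.06 mM NADH at pH 7.4.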
# VP16 counter = Gal4-VP16 reporter inhibition counter-screen; Drosophila S2 Gal4-VP16 UAS-luciferase, luminescence, 20 h; Potency, µM (doses to about 53.6 µM), hits mostly inhibitors; hit rate 3.5% among 310,000;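 also: Gal4-VP16 expression switched on by copper sulfate through the metallothionein promoter; nearly all actives have a fitted effect of over 50% in size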
# RORg inh = blocks mouse ROR gamma transcriptional activity | P51450 | Drosophila S2 Gal4-RORgamma UAS-luciferase reporter, 20 h | Potency, µM (series often up to 53.6 µM), usual class: inhibitors | hit rate 5.4% among 310,000; also: nearly all actives have a fitted effect of over 60% in size
# Target sequence (P51450 whole entry, looked up, the tested form may be a part): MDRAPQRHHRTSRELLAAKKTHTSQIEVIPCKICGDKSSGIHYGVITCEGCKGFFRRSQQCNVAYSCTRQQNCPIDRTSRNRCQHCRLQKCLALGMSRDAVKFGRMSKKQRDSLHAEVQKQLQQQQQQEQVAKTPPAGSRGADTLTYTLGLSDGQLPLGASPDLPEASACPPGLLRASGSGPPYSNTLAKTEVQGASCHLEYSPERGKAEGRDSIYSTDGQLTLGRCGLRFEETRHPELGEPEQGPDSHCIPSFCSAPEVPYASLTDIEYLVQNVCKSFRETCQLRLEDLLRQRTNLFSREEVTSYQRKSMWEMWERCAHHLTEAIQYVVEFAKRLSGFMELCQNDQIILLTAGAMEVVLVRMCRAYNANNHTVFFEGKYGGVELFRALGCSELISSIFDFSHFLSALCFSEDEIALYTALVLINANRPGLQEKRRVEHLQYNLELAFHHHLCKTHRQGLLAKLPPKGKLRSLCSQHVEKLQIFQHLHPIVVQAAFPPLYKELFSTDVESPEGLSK
#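 Read-out: Photinus luciferase luminescence; inhibitors lower reporter signal. Insect Schneider cells with Gal4-ROR gamma fusion under metallothionein promoter, UAS reporter; 700 uM final copper sulfate induction, 20 hr, ambient temperature.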
# TDP1 cell noCPT = qHTS for Inhibitors of human tyrosyl-DNA phosphodiesterase 1 (TDP1): qHTS in cells in absence of CPT | AID 686978, 2013 | DT40 Tdp1-/- hTDP1 cells, no CPT, ATP luminescence, 48 h | Potency, µM (series often up to 46.2 µM), usual class: inhibitors | hit rate 15% among 420,000; also: nearly all actives have a fitted effect of over 55% in size
#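 DT40 Tdp1-/-;hTDP1 cells, no CPT (DMSO vehicle only), 400 cells/well; compounds pin-transferred; ≥48 hr, 37 °C; CellTiter-Glo 30 min RT dark, luminescence read.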
# Hits are given with their value; n = inactive; u = inconclusive; x = no result given. Unless noted, calls follow the shape of the dose curve; as a rule, active = well fitted curve in the direction sought with a large enough effect; inconclusive = small, poorly fitted or top-dose-only effect, or another doubt; inactive = no such curve, though single readings can be large; an effect the other way counts as inactive or inconclusive.
SMILES,DT40 TDP1 CPT,IL-1B inflam inh,LDHA block,VP16 counter,RORg inh,TDP1 cell noCPT
Fc1ccc(-c2cnc(CN3CCN(c4ccccc4Cl)CC3)o2)cc1,x,x,n,x,x,x
Cc1ccc2oc(-c3ccc(NC(=O)c4cc([N+](=O)[O-])ccc4N4CCOCC4)cc3)nc2c1,x,x,n,x,x,x
Cc1ccc(Cn2c(C(C)Nc3nc(-c4ccc(C)cc4)cs3)nc3cc(Cl)c(Cl)cc32)cc1 (configuration not stated),u,n,n,n,11µM,n
COc1ccc2ccc(OC(=O)CCNC(=O)C(C)(C)C)cc2c1,x,x,n,x,x,x
COc1ccccc1Nc1cc2cc(Br)ccc2c(=O)[nH]1,2.6µM,n,n,x,x,5.2µM
O=[N+]([O-])c1ccc(-c2cc(-c3cccnc3)nc3ccc4ccccc4c23)cc1,x,x,n,x,x,x
Cc1ccccc1OCCC(=O)Nc1ccc(S(=O)(=O)N(C)C2CCN(C)CC2)cc1,u,-61,n,x,x,u
O/N=C(\c1ccc(Cl)cc1Cl)c1ncc(C(F)(F)F)cc1Cl,n,n,n,25µM,11µM,u
CC(C)N(Cc1ccccn1)C(=O)c1cc(-c2cccs2)nc2ccccc12,x,x,n,x,x,x
CCOC(=O)c1ccc(N2C(=O)c3n[nH]c(-c4ccco4)c3C2c2cccc(OC)c2)cc1 (configuration not stated),23.1µM,x,n,x,x,18.4µM
CCCCC1Cc2[nH]c(=S)[nH]c(=O)c2C(c2ccc(C(C)C)cc2)O1 (configuration not stated),16.4µM,n,n,x,x,23.1µM
COc1ccc(CC(C)CC(=O)Nc2ccc(OC)cc2)cc1 (configuration not stated),n,n,n,n,n,u
S=C(NC1CC1)N1CCN(C(=S)NC2CC2)CC1,n,n,n,n,n,n
COc1ccc(S(=O)(=O)N2CCCCCC2)cc1C(=O)N(C)Cc1ccc(Cl)cc1Cl,u,-56,n,x,x,u
CC(=O)c1cc(NC(=O)c2ccc(C)cc2)c(=O)oc1C,23µM,-106,n,u,u,u
O=C(C=C1SCCS1)/C=C/c1ccco1,u,-92.0,n,u,u,u
O=C(CP(=O)(c1ccccc1)c1ccccc1)Nc1cccc(CP(=O)(c2ccccc2)c2ccccc2)c1,u,u,n,n,n,23.1µM
O=C(CNC(=O)NC(Cc1c[nH]c2ccccc12)C(=O)O)Nc1ccccc1 (configuration not stated),x,x,n,x,x,x
COc1ccc(C2=CC(=O)CC(c3ccc(F)cc3)C2)cn1 (configuration not stated),14.6µM,n,n,x,x,u
CC(C)NC(=O)Cc1ccc(-n2c(=O)c3ccccc3n(Cc3ccccc3)c2=O)cc1,x,x,n,x,x,x
COc1cc2c(cc1OC)[C@@H](NC(=O)C(C)C)[C@H](O)C2,n,n,n,x,x,n
O=C(O)c1ccc(-c2cc(Cl)cc(Cl)c2)s1,x,x,n,x,x,x
O=c1c2[nH]c3ccccc3c2nc(SCc2cccc(F)c2)n1-c1ccccc1,u,x,n,x,x,23µM
Cc1cc(-n2c(C)cc(C(=O)CSc3nnc(C(C)Oc4ccccc4F)o3)c2C)no1 (configuration not stated),x,x,n,x,x,x
CCC1(C)CC(CCNCc2ccccc2)(C(C)C)CCO1 (configuration not stated),x,x,n,x,x,x
NC(=S)N/N=C/C(Cl)=C/c1ccc([N+](=O)[O-])cc1,x,x,n,x,x,x
COc1cc(/C=N/O)cc(Br)c1OCc1ccc(Cl)cc1,u,u,n,u,5.62µM,u

# Screens as filed in PubChem BioAssay.
